Laboratory results from the supplement of paper PMC6555819.

Tested on: LXRa:RXRa (NR concentration 270 nM, RXRa partner concentration 90 nM)
Experiment: PBM binding z-score (relative to random genomic background probes); higher = stronger binding; sequences stand for … in GC…GCGATTGACAGCGTAGAATGAAGG
Method in brief: (§1)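 Scanned fluorescence from custom Agilent 4×180K protein-binding microarrays was regression-normalized. Binding z-scores use random background probes as reference. Ligand-free nuclear receptor dimers were incubated on the arrays for 1 h and detected with antibodies against each partner (one per run).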

Row | Sequence | PBM binding z-score
1 | TCTCGTAGATCAATAGAGGTTAAGAAAGTGCGCT | 3.34
2 | ACCGAAAGGTCGAGGTGAGTATAGAGAAAGGGAA | 3.23
3 | TTACCAAGGTGATAGGTCGTTGATGCACGCCTTG | 0.702
4 | TCTATTAGTTGATTTGGGCAACCGAAACAGCGGA | 0.602
5 | CAAACTAGGTCATGAGGTCAAAGTCCGCTTCCCG | 6.16
6 | CGTCCAAGGCCAAGGTCAGTGAAAGAGACTCGAA | 1.15
7 | ATCTCTAGGTAAAAGTTCAGCGAATCCCGAGGAT | 1.99
8 | ATACCAAGGTGATCGTGAGATCGTTGATACTAAC | 0.163
9 | CCTACTGGGCCACGAAAGGTCTTTGATTCAGTGA | -0.153
10 | GCTAGTAGTTGAAAGGGCAACCGAATGATTCTCG | 0.507
11 | AGTAGCAGGCCAAGTTTGGGTCACTCAAACAAAG | -0.31
12 | CCGACTGGGGCAAAGGTTACCAGACTCAGTACGA | 1.7
13 | ATCTCAAGGTAAAAGTTCAGTGAATCCCGAGGAT | 1.66
14 | CCTACTGGGCCACGAAAGGTTATTGATTCAGTGA | 1.28
15 | ACTTACGCGTCAACGAGGTTATAGCACGCGTATA | 0.589
16 | TCTTGTAGATCAAAGGTTAACAAAGCCGAAGCCT | 2.08
17 | TCTTGTAGATCAACAGGAGGTTAGGAAAGATCGA | -0.0525
18 | TCTATTTGTTGAAGGGCAACCGACGAGTCCGTTT | 1.22

Tested on: LXRa homodimer (NR concentration 270 nM)
Experiment: as above
Method in brief: as §1

Row | Sequence | PBM binding z-score
19 | CCTAGTTGGTCAGGAGGTCACACTCCGGATATGA | 2.22
20 | ACTATTAGATGACTTAGGGCAACCGATACGACGC | 0.702
21 | CGAACTAGGTCATTGACAGGACAGTGAGTAGTAA | 0.194
22 | GGAACGAGGGCATTCGAGGTGATAGCATGGCGAT | -0.432
23 | GCGACTGGGGCATCAGCAGGTTACCAGAACTTAA | -0.341
24 | CCTAGCAGGCCAACCTGGGTCACTCAAGGCTTGA | -0.307
25 | TGAATGAGGTCATAAGATCAGGGAACGTTGCAAA | 0.779
26 | GATACATGGTCAAGGCCAGAGTACGCGTATTGAT | -0.276
27 | CGTGCAAGGTCAGCAGGTCAGTGAAAGCGACGTG | 0.442
28 | TTACCAAGGTGAGCTGAGGTCATTGATCCAACTC | 2.23
29 | CAAACCAGGTCACCGGAAGGTCAAAGTCCGCATG | 5.52
30 | ACAAGCAGGCCAAGTTTGGGTCACTCAAACAAAG | -0.641
31 | TCTTGTAGATCAATAGAGGTCAAGAAAGTGCGCT | 3.98
32 | ACTCGGAGGACAAAGGTTAGAGCTACGCCAGTGA | 0.0666
33 | CAAACTAGGTCACCGGAAGGTCCAAGTCCGCATG | 0.716
34 | GCGACTGGGGCATGAGCAGGTTACCATAACTTAA | -0.638
35 | ATCTCTAGGTAAAGATAGTTCAGTGCATGCAAAT | 0.693
36 | TAGCATAGGTCATTCAGGGGCCAGTATAGAAAGC | 1.82
37 | ATCGAAAGGTGGTGAGGTGAGTATACAGAAAGGC | 0.284
38 | CCTACTGGGCCATTCAGCGGTCATTGATCATATG | 3.78

Row | Sequence | PBM binding z-score
39 | CTCGAAAGGTCGGTTGAGGAGAGTATACGGATAA | -0.296
40 | TCAGACAGGTGAAGGTAACTCACGTACGCAGTCG | -0.278
41 | TCTCGTAGATCAATAGAGGTTAAGAAAGTGCGCT | 0.504
42 | ACCGAAAGGTCGAGGTGAGTATAGAGAAAGGGAA | -0.000757
43 | TTACCAAGGTGATAGGTCGTTGATGCACGCCTTG | -0.126
44 | TCTATTAGTTGATTTGGGCAACCGAAACAGCGGA | 0.223
45 | CAAACTAGGTCATGAGGTCAAAGTCCGCTTCCCG | 5.21
46 | CGTCCAAGGCCAAGGTCAGTGAAAGAGACTCGAA | -0.343
47 | ATCTCTAGGTAAAAGTTCAGCGAATCCCGAGGAT | 1.58
48 | ATACCAAGGTGATCGTGAGATCGTTGATACTAAC | 0.16
49 | CCTACTGGGCCACGAAAGGTCTTTGATTCAGTGA | -0.487
50 | GCTAGTAGTTGAAAGGGCAACCGAATGATTCTCG | 0.0629
51 | AGTAGCAGGCCAAGTTTGGGTCACTCAAACAAAG | -0.37
52 | CCGACTGGGGCAAAGGTTACCAGACTCAGTACGA | -0.36
53 | ATCTCAAGGTAAAAGTTCAGTGAATCCCGAGGAT | 1.12
54 | CCTACTGGGCCACGAAAGGTTATTGATTCAGTGA | 0.5
55 | ACTTACGCGTCAACGAGGTTATAGCACGCGTATA | -0.0981
56 | TCTTGTAGATCAAAGGTTAACAAAGCCGAAGCCT | -0.0148
57 | TCTTGTAGATCAACAGGAGGTTAGGAAAGATCGA | -0.326
58 | TCTATTTGTTGAAGGGCAACCGACGAGTCCGTTT | 0.754

Tested on: LXRb:RXRa (NR concentration 270 nM, RXRa partner concentration 90 nM)
Experiment: as above
Method in brief: as §1

Row | Sequence | PBM binding z-score
59 | CCTAGTTGGTCAGGAGGTCACACTCCGGATATGA | 3.31
60 | ACTATTAGATGACTTAGGGCAACCGATACGACGC | 0.165
61 | CGAACTAGGTCATTGACAGGACAGTGAGTAGTAA | 1.92
62 | GGAACGAGGGCATTCGAGGTGATAGCATGGCGAT | 0.556
63 | GCGACTGGGGCATCAGCAGGTTACCAGAACTTAA | 0.413
64 | CCTAGCAGGCCAACCTGGGTCACTCAAGGCTTGA | 1.16
65 | TGAATGAGGTCATAAGATCAGGGAACGTTGCAAA | 4.4
66 | GATACATGGTCAAGGCCAGAGTACGCGTATTGAT | -0.463
67 | CGTGCAAGGTCAGCAGGTCAGTGAAAGCGACGTG | 3.25
68 | TTACCAAGGTGAGCTGAGGTCATTGATCCAACTC | 3.33
69 | CAAACCAGGTCACCGGAAGGTCAAAGTCCGCATG | 6.01
70 | ACAAGCAGGCCAAGTTTGGGTCACTCAAACAAAG | 0.53
71 | TCTTGTAGATCAATAGAGGTCAAGAAAGTGCGCT | 4.27
72 | ACTCGGAGGACAAAGGTTAGAGCTACGCCAGTGA | 0.618
73 | CAAACTAGGTCACCGGAAGGTCCAAGTCCGCATG | 2.42
74 | GCGACTGGGGCATGAGCAGGTTACCATAACTTAA | 0.484
75 | ATCTCTAGGTAAAGATAGTTCAGTGCATGCAAAT | 0.899
76 | TAGCATAGGTCATTCAGGGGCCAGTATAGAAAGC | 4.56
77 | ATCGAAAGGTGGTGAGGTGAGTATACAGAAAGGC | 0.389
78 | CCTACTGGGCCATTCAGCGGTCATTGATCATATG | 0.208

Row | Sequence | PBM binding z-score
79 | CTCGAAAGGTCGGTTGAGGAGAGTATACGGATAA | 1.13
80 | TCAGACAGGTGAAGGTAACTCACGTACGCAGTCG | 0.983
81 | TCTCGTAGATCAATAGAGGTTAAGAAAGTGCGCT | 1.71
82 | ACCGAAAGGTCGAGGTGAGTATAGAGAAAGGGAA | 2.69
83 | TTACCAAGGTGATAGGTCGTTGATGCACGCCTTG | 0.514
84 | TCTATTAGTTGATTTGGGCAACCGAAACAGCGGA | 0.863
85 | CAAACTAGGTCATGAGGTCAAAGTCCGCTTCCCG | 4.92
86 | CGTCCAAGGCCAAGGTCAGTGAAAGAGACTCGAA | 1.21
87 | ATCTCTAGGTAAAAGTTCAGCGAATCCCGAGGAT | 1.46
88 | ATACCAAGGTGATCGTGAGATCGTTGATACTAAC | 0.121
89 | CCTACTGGGCCACGAAAGGTCTTTGATTCAGTGA | -0.225
90 | GCTAGTAGTTGAAAGGGCAACCGAATGATTCTCG | 0.605
91 | AGTAGCAGGCCAAGTTTGGGTCACTCAAACAAAG | 0.549
92 | CCGACTGGGGCAAAGGTTACCAGACTCAGTACGA | 1.99
93 | ATCTCAAGGTAAAAGTTCAGTGAATCCCGAGGAT | 0.879
94 | CCTACTGGGCCACGAAAGGTTATTGATTCAGTGA | 1.1
95 | ACTTACGCGTCAACGAGGTTATAGCACGCGTATA | 0.964
96 | TCTTGTAGATCAAAGGTTAACAAAGCCGAAGCCT | 2.16
97 | TCTTGTAGATCAACAGGAGGTTAGGAAAGATCGA | 0.179
98 | TCTATTTGTTGAAGGGCAACCGACGAGTCCGTTT | 0.891
